From PubChem BioAssay AID720504 (National Center for Advancing Translational Sciences (NCATS), 2013)
Screen size: about 360,000 compounds; about 10,000 (2.8%) were called active. About 4% were inconclusive and are not listed. This is one part of a sample in which actives are shown more often than they occur. Calls come from the whole dose curve; as a rule, active = well fitted inhibition curve with a large enough effect; inconclusive = small, poorly fitted or top-dose-only effect; inactive = flat fitted curve, though single readings scatter.

Target: Serine/threonine-protein kinase PLK1 (Homo sapiens) (UniProt P53350)
Sequence (P53350 whole entry, looked up, the tested form may be a part): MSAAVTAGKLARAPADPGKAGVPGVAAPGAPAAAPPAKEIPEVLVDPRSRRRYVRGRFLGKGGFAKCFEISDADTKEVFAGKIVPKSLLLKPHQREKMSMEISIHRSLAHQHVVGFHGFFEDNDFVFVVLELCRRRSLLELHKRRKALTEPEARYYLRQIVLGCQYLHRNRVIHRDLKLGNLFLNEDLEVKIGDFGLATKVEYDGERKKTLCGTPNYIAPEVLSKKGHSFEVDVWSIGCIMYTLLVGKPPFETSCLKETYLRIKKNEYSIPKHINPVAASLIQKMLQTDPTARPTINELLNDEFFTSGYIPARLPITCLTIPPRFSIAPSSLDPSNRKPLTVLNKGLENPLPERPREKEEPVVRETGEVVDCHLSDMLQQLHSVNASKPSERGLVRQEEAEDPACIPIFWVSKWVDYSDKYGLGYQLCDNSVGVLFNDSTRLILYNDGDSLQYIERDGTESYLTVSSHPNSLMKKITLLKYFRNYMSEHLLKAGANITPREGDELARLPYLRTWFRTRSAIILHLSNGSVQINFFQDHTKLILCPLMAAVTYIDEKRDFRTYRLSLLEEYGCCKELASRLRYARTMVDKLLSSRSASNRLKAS
Test: qHTS for Inhibitors of PLK1-PDB (polo-like kinase 1 - polo-box domain): Primary Screen; note: nearly all actives have a fitted effect of over 65% in size; for max response, negative = inhibition: series mostly up to about 57 µM
Conditions: Plk1 PBD binding of FITC phosphopeptide, fluorescence polarization
% is set by controls: 0 for no effect and ±100 for the full control effect; potency is the fitted concentration of half-maximal effect.

SMILES | max response, negative = inhibition | Potency
COC(=O)c1ccc2nc(-c3cccc(Br)c3)c(Cc3ccc(OC)cc3C)n2c1 | -4.35% (inactive) | 
CC(c1ccco1)N(C(=O)Nc1ccccc1)C1CCCCC1 (stereo not given) | -2.64% (inactive) | 
COC(=O)c1ccc2nc(-c3ccc(C)cc3)c(Cc3ccc(OC)cc3C)n2c1 | -3.95% (inactive) | 
COc1cccc(CNc2nc(NCc3cccs3)nc3ccsc23)c1 | -6.78% (inactive) | 
COC(=O)C(NS(=O)(=O)c1ccc(F)cc1)c1ccccc1 (stereo not given) | -18.8% (inactive) | 
O=[N+]([O-])c1ccc(CN2CC(N3CC=CC3)CS2(=O)=O)cc1 (stereo not given) | -4.83% (inactive) | 
CCN(C(=O)COC(=O)Cc1c(F)cccc1Cl)c1c(N)n(Cc2ccccc2)c(=O)[nH]c1=O | 4.8% (inactive) | 
CCC(C)C(CO)NC(=O)/C=C/[C@H]1O[C@@H](n2cnc3c(NC(=O)c4ccccc4)ncnc32)[C@H](O)[C@@H]1O (stereo not given in full) | -12% (inactive) | 
CCCn1c(C)cc(C(=O)COC(=O)c2c(C)nn(-c3ccccc3)c2C)c1C | 0.347% (inactive) | 
C/C(Cn1nnc2ccccc21)=N\OC(=O)c1cc(F)c(F)cc1Cl | -15% (inactive) | 
O=C(c1ncn2c1c(=O)[nH]c1ccccc12)N1CCc2ccccc2C1 | 6.5% (inactive) | 
CCC(=O)N1CCCC1(C)C(=O)Nc1ccc2c(c1)CCN2C(C)=O (stereo not given) | -12.6% (inactive) | 
CCOc1cccc(/C=N/N2C(=O)CSC2=S)c1O |  | 11.9 µM (active)
CCNC(=O)C1(C)CCN(Cc2ccc(C(=O)OCC)o2)C1 (stereo not given) | 3.81% (inactive) | 
O=C(NCCO)c1cccc(-c2cccc3nccn23)c1 | -13.3% (inactive) | 
CC(=O)Nc1cccc(-c2cc(NC=O)c3ncc(-c4ccc(F)c(Cl)c4)n3c2)c1 | -21.6% (inactive) | 
CCOC(=O)c1c(-n2cnnn2)sc(C)c1C |  | 26.7 µM (active)
CCOC(=O)c1cc(-c2sc(NC(=O)c3ccccc3)nc2C)n(Cc2ccccc2)n1 | 7.73% (inactive) | 
CC(C)(C)S(=O)N1Cc2cc(C(=O)NCCCN3CCOCC3)nc(-c3cccc(-c4cc5ccccc5o4)c3)c2[C@H]1CCO (stereo not given in full) | -5.28% (inactive) | 
N#Cc1ccc(-c2ccc3nccn3c2)cc1 | -5.23% (inactive) | 
O=C(c1ccc(C(F)(F)F)cc1)N1CCC(=O)N([C@H](COCc2ccccc2)Cc2ccccc2)CC1 | -8.35% (inactive) | 
CCN(CC)CCN(C(=O)c1ccc2c(c1)CCCC2)c1nc2c(OC)cccc2s1 | -2.72% (inactive) | 
Cn1cc(CNC(=O)c2ccc(OC3CCN(Cc4ccccn4)CC3)cc2)cn1 | -5.74% (inactive) | 

SMILES | max response, negative = inhibition | Potency
COc1ccc(C(C)(C)C)cc1NC(=O)CN(C)C1=NS(=O)(=O)c2ccccc21 | -6.05% (inactive) | 
CCCS(=O)(=O)NC(=O)C1(C)CCCN(C(=O)c2cc(C)on2)C1 (stereo not given) | -2.32% (inactive) | 
COc1ccc(CS(=O)/C(Cl)=C(/Cl)C(=O)Nc2ccc(OC)nc2)cc1 (stereo not given) |  | 2.67 µM (active)
CC(C)C[C@@H]1Cc2[nH][nH]c(=O)c2[C@H](CCc2ccccc2)O1 | -16.3% (inactive) | 
COc1cccc2sc(N(CCCN(C)C)C(=O)CCS(=O)(=O)c3ccccc3)nc12 |  | 10.6 µM (active)
O=C(Nc1ccc(S(=O)(=O)Nc2ccccn2)cc1)c1ccccc1 | -2.45% (inactive) | 
COc1ccc(C(=O)N2CCC(C(=O)Nc3ccc(C)cc3)CC2)cc1 |  | 3.36 µM (active)
O=C(NNC(=O)c1ccccc1[N+](=O)[O-])Nc1ccccc1C(F)(F)F | -9.97% (inactive) | 
CCOC(=O)C1=CC[C@@H](c2ccncc2)N(S(=O)(=O)c2ccc(C)cc2)C1 | -3.59% (inactive) | 
O=C(CN1C(=O)/C(=C\c2ccccc2F)SC1=S)Nc1nc2ccccc2s1 | -28.6% (inactive) | 
CCc1ccc2c(c1)NC(=O)C2(C)Cc1ccc(OC(F)(F)F)cc1 (stereo not given) | -1.5% (inactive) | 
Cc1ccc(OCc2nc(C#N)c(N3CCCC3)o2)cc1 |  | 5.32 µM (active)
C[C@@H]1CN([C@@H](C)CO)C(=O)c2c(c3ccccc3n2C)-c2ccccc2CO[C@H]1CN(C)C(=O)C1CC1 | -5.93% (inactive) | 
CC(C(=O)NC1CCCC1)N(c1ccc(Oc2ccccc2)cc1)S(C)(=O)=O (stereo not given) | -1.83% (inactive) | 
O=C(CCc1nnc(Cc2ccc3c(c2)OCO3)o1)NCCc1ccccc1Cl |  | 21.2 µM (active)
CC1(C(=O)Nc2cccc(Oc3ccccc3)c2)CCN1Cc1ccccc1Cl (stereo not given) | -5.84% (inactive) | 
O=C(Nc1n[nH]c(C(F)(F)F)n1)c1cccs1 | -23.4% (inactive) | 
CC(C)C[C@H]1CNC(=O)C(=O)N1C[C@H]1CCCN1C[C@H](Cc1ccc(O)cc1)N1C[C@H](CC(C)C)N(CC2CCCCCC2)C(=O)C1=O | -0.278% (inactive) | 
CCc1n[nH]c(=S)n1/N=C/c1c[nH]c2ccc(Br)cc12 |  | 33.6 µM (active)
CCOC(=O)C1CCCN(C(=O)c2cccc3ccccc23)CC1 (stereo not given) | -9.5% (inactive) | 
CCn1c(SCC(=O)N/N=C/c2ccncc2)nc2ccccc21 | -2.87% (inactive) | 
Nc1ccccc1SC(C[N+](=O)[O-])c1ccccc1 (stereo not given) |  | 0.752 µM (active)
Oc1ccccc1N1CCN(c2ncnc3sc(-c4ccccc4)cc23)CC1 |  | 15 µM (active)

SMILES | max response, negative = inhibition | Potency
Cc1cc2nc(-c3ccc(Cl)cc3)c(Cc3cccc(F)c3)n2c(C)c1Br | -18.5% (inactive) | 
CCCCn1nnnc1C(c1cccc(OC)c1OC)N1CCN(C/C=C/c2ccccc2)CC1 (stereo not given) | -4.93% (inactive) | 
COc1ccc(NC(=O)C[C@H]2C(=O)N(CCc3ccccc3)C[C@@H]2C)cc1 | -7.3% (inactive) | 
FC(F)(F)Oc1ccccc1C(c1nnnn1C1CCCCC1)N1CCN(C/C=C/c2ccccc2)CC1 (stereo not given) | -10.7% (inactive) | 
C[C@H]1CCC(=O)N([C@H](CSc2ccccc2)Cc2ccccc2)CC1 | -3.56% (inactive) | 
Cc1ccc(S(=O)(=O)CC(=O)Nc2sc(C)c(C)c2C(N)=O)cc1 | -9.45% (inactive) | 
Cc1cc(C(=O)COC(=O)c2cccs2)c(C)n1-c1c(C)n(C)n(-c2ccccc2)c1=O |  | 29.9 µM (active)
CC(=O)c1ccc(Nc2nc(C(N)c3ccccc3Cl)cs2)cc1 (stereo not given) | -10.4% (inactive) | 
CC1(C(=O)NS(=O)(=O)c2cccc(F)c2)CCN1C(=O)c1cccc2ccccc12 (stereo not given) | -0.565% (inactive) | 
CCCCN(C(C)=O)c1ccc2c(c1)C1CC2CCN1Cc1ccccc1 (stereo not given) | -11% (inactive) | 
O=C(Oc1ccccc1Cl)c1ccc(N2CCOCC2)c([N+](=O)[O-])c1 | -14.3% (inactive) | 
O=C(N/N=C/c1cc2c(cc1Br)OCO2)C1COc2ccccc2O1 (stereo not given) | 6.15% (inactive) | 
O=C1CC[C@H](O)CCN1[C@H](CSc1ccc(Br)cc1)Cc1ccccc1 |  | 11.9 µM (active)
Cc1cc(NC(=O)CSC2=NS(=O)(=O)c3cc(Cl)ccc3N2)no1 | -2.92% (inactive) | 
CC(C)(C)C(=O)c1cnc(Nc2ccccc2)s1 | -4.38% (inactive) | 
Cc1ccc(C(=O)N(CN2CCCC2=O)c2ccc(F)cc2)cc1 | -5.15% (inactive) | 
O=S(=O)(NCc1ccccc1)c1ccc(S(=O)(=O)N2CCCC2)cc1 |  | 26.7 µM (active)
CCOc1ccc(CCN2C(=S)N([C@@H](CC(C)C)CN3CCC[C@@H]3CN3C(=S)NC[C@@H]3Cc3ccc(O)cc3)C[C@@H]2Cc2ccc(O)cc2)cc1 | 5.13% (inactive) | 
N#Cc1ccc(-c2nc3c(Cl)cc(C(F)(F)F)cn3c2Cc2ccccc2C(F)(F)F)cc1 | 1.56% (inactive) | 
CCOc1ccc(NC(=O)c2cc(C)nc3ccccc23)cc1 | -0.67% (inactive) | 
CCOc1cc(/C=N/O)ccc1OCc1ccccc1F | 5.59% (inactive) | 
O=C(Cn1nc(CNc2ccc(Cl)cc2)[n+]2c1CCCCC2)c1ccc(Cl)cc1 |  | 21.2 µM (active)
CCc1nc2c(OCCOc3ccccc3)cccn2c1N(C)C(=O)c1ccc(OC)cc1 | -8.42% (inactive) | 

SMILES | max response, negative = inhibition | Potency
CCNC(=O)C1(C)CCCN1C(=O)c1ccc(N(C)C)cc1 (stereo not given) | -10.7% (inactive) | 
CCOC(=O)C(Sc1ncc(C#N)c(N)n1)C(C)C (stereo not given) |  | 11.9 µM (active)
CCCNC(=O)C1(C)CCCN(Cc2cccc(C(F)(F)F)c2)C1 (stereo not given) | -5.05% (inactive) | 
COc1ccc(-c2cc(C(=O)N/N=C/c3cccnc3)c3ccccc3n2)c(OC)c1 | 1.56% (inactive) | 
C[C@@H]1CN([C@H](C)CO)C(=O)c2cc(-c3ccc(F)cc3)cnc2O[C@H]1CN(C)C(=O)c1ccc(F)cc1 | -26.3% (inactive) | 
O=C(Nc1ccc(Cl)cc1)c1csc([C@@H]2O[C@H](CO)[C@H](O)[C@H](O)[C@H]2O)n1 | 2.4% (inactive) | 
CCCCN(CC)CCCNC(=O)CS(=O)(=O)Cc1nc(-c2cccc(OC)c2)oc1C | 0.434% (inactive) | 
OC[C@@H]1CN(C2CCCC2)C[C@H](n2cnc3c(NC4CCC4)ncnc32)O1 | -3.48% (inactive) | 
c1nc(COc2nsnc2N2CCOCC2)cs1 | -14.8% (inactive) | 
CCn1cc(/C=C(\NC(=O)c2ccc(C)cc2)C(=O)NCCN2CCOCC2)c2ccccc21 |  | 26.7 µM (active)
OCC[C@H]1C[C@@H](O)[C@H](O)[C@]2(OCCCc3ccccc32)O1 | -6.7% (inactive) | 
CC(C)C[C@@H](COCc1ccc(Cl)cc1)N1CCN(C(=O)c2ccc(Cl)cc2Cl)CCC1=O | -7.05% (inactive) | 
Cc1cccc(NC(=O)C(C)SCc2ccccc2)c1 (stereo not given) | -10.4% (inactive) | 
O=C(CCC1CCCN(C(=O)Cc2ccc(F)cc2)C1)N1CCN(c2ccccn2)CC1 (stereo not given) | 2.42% (inactive) | 
COc1ccc(C(=O)CSc2n[nH]c(N)n2)cc1 |  | 26.7 µM (active)
CCCNC(=O)C1(C)CCN1C(=O)C1(c2ccccc2)CC1 (stereo not given) | -4.48% (inactive) | 
NC(=O)C1(Nc2ccccc2Cl)CCCC1 | -11.6% (inactive) | 
CCc1nnc(NS(=O)(=O)c2ccc(NC(=O)c3cccc(OC(F)(F)C(F)F)c3)cc2)s1 | -23.6% (inactive) | 
O=C(Nc1ccc2c(c1)OCCO2)C(C1CC1)N1CCC(Cc2ccccc2)CC1 (stereo not given) | 1.88% (inactive) | 
COc1cccc(NC(=O)C2(C)CCN2Cc2ccccc2Cl)c1 (stereo not given) | 4.24% (inactive) | 
O=C(O)c1ccccc1NC(=S)NC(NC(=O)c1ccccc1[N+](=O)[O-])C(Cl)(Cl)Cl (stereo not given) |  | 26.7 µM (active)
